# Compound activity deposited in PubChem by National Center for Advancing Translational Sciences (NCATS).
# Pf Dd2 growth: qHTS Primary assay for Inhibitors of Plasmodium falciparum Dd2 growth in vitro; P. falciparum Dd2 growth, SYBR Green, 72 h; Potency, µM (doses to about 28.9 µM), for inactives: at the top dose activity, negative = inhibition, usual class: inhibitors; actives 4.3% (n = 120,000); AID 1347417, 2020; active = well fitted inhibition curve with a large enough effect;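 also: plate controls were DMSO vehicle for no effect and reference drug for full effect; nearly all actives have a fitted effect of over 65% in size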
#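 Infected erythrocytes (Dd2, 0.3% parasitemia, 2.5% hematocrit final) are added to compound in RPMI-1640/Albumax II medium, grown 72 h at 37C in low oxygen, then lysed with saponin/Triton-X containing SYBR Green and read by fluorescence.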
# Starred values were filed as active, the others as inactive; i = inactive; [ ] = remark or other dose. This excerpt belongs to a sample that is enriched for hits. Potency is read from the fitted curve at half-maximal effect.
SMILES,Pf Dd2 growth
CC(=O)Nc1cccc(-c2ccnc(-c3nnc(C)n3CCc3ccccc3)c2)c1,7.94µM*
CC1=C[C@@H](CNC(=O)CCCC(=O)O)[C@H](C(C)C)C[C@H]1Cc1nc2ccccc2[nH]1,-19.2%[44.1 µM]
Cn1cc(S(=O)(=O)N2CCCC2)cc1C(=O)Nc1ccc(F)cc1F,-3.4%
CC(=O)Nc1cccc(-c2cnc3n[nH]c(-c4ccc(F)cc4C)c3n2)c1,-11.7%[44.1 µM]
O=C(Nc1cnc(-c2cccc(Cl)c2)nc1)c1cc(F)cc(F)c1,-11.2%
C[S+](=O)([O-])N1Cc2ccccc2CC2(CCCN(CC3CCNCC3)C2)C1 (stereo unspecified),-9.6%
CNC(=O)c1ccc(Cn2ccn3nc4c(c3c2=O)CCCC4)cc1,i
O=C(c1cc(F)ccc1F)N1CCCC(Cc2nc(C3CCOCC3)no2)C1 (stereo unspecified),9.7%
CCCC(=O)NC1CCN(c2ccc(C)cc2)C1=O (stereo unspecified),-12.5%
COCCN1CC(CO)C2(CCN(C(=O)Cc3c(C)noc3C)CC2)C1 (stereo unspecified),35.9%
COc1ccc(CN2C(=O)CO[C@H](c3ccc(NC(=O)c4cccs4)cc3)[C@H]2CO)cc1,-14.9%
Cc1ccc(NC(=O)C2CCN(C(=O)c3ncn4c3COC(c3ccc(F)cc3)C4)CC2)cc1Cl (stereo unspecified),-10.7%
Cc1oc(-c2ccc(Cl)cc2)nc1CN1CCCC(C(=O)NCc2ccc(Cl)cc2)C1 (stereo unspecified),i
COc1ccc(NCCN2CCCC2)cc1,-8.0%[44.1 µM]
COc1ccccc1-c1cc(-c2ccccc2)nc2c(C)noc12,i
CCNC(=O)N1CC(Oc2cccc(-c3nc(-c4ccccc4)no3)c2)C1,1.26µM*
CC(C)(CC(=O)O)CC(=O)N1CCN2C(=O)N(Cc3ccccc3)C(=O)[C@H]2C1,-10.2%[44.1 µM]
COCc1nc2nc(-c3ccccc3)c(-c3ccc(OC)cc3)cc2n1C,i
O=C1Nc2ccc(/C=C/c3ccccc3)cc2C(=O)N2C[C@H](O)C[C@@H]12,-18.6%[44.1 µM]
CC1=C[C@@H](CO)[C@H](C(C)C)C[C@H]1Cc1nnc(-c2ccncc2)o1,i
CCN(CC)c1cc(C)c2cc(NC(=O)/C=C/c3cc(OC)c(OC)c(OC)c3)ccc2n1,1.12µM*
COCCn1nc2n(c1=O)CCN(C(=O)c1ccc(OC)cc1OC)CC2,i
CC(C)N1C[C@H](O)C[C@H]1c1nnc2n1CCN(C(=O)c1cccn1C)C2,42.6%
O=C1CC(c2noc(Cc3ccc(F)cc3)n2)CN1c1ccc(F)c(Cl)c1 (stereo unspecified),-0.7%
N#Cc1ccc(C(=O)N2CCCCCCNC(=O)[C@@H]3C[C@@H](c4nc(-c5cccnc5)no4)C[C@@H]32)cc1,-14.7%
SMILES,Pf Dd2 growth
COc1cccc(C(=O)NCCC2CCN(C(=O)Nc3ccccc3F)CC2)c1,-19.8%
COc1cc(OC)c(C(=O)N2CCOCC(CO)C2)cc1OC (stereo unspecified),4.4%
COc1ccc(CCc2nc3nccc(-c4ccncc4)n3n2)cc1OC,-10.9%
CN(C)c1cccc(C(=O)NC2CCCN(c3cc(-c4ccccc4)[nH]n3)C2)c1 (stereo unspecified),-0.5%
Clc1ccccc1C1Cn2cnc(-c3nc(-c4ccccn4)no3)c2CO1 (stereo unspecified),6.31µM*
COCc1cn(C[C@H]2C[C@@H](NC(=O)c3cc(C)n(C)n3)[C@H](O)[C@@H]2O)nn1,20.9%
CN(C(=O)c1ccc(OC2CCN(C(=O)C3CC3)CC2)cc1)C1CCCc2ccccc21 (stereo unspecified),i
COc1ccc2[nH]cc(CCNC(=O)C3CCCN(C(C)=O)C3)c2c1 (stereo unspecified),-8.5%
COCCCN1C(=O)CC[C@H]2CN(Cc3cc(CC(C)C)n[nH]3)CC[C@H]21,0.3%
CC1=C(C(=O)OCc2ccc(C)cc2)C(c2ccccc2C(F)(F)F)CC(=O)N1 (stereo unspecified),5.62µM*
COCCN1C(=O)c2ccccc2C(C(=O)Nc2nncs2)C12CCCC2 (stereo unspecified),-9.7%
Cc1noc(C)c1S(=O)(=O)N(C)Cc1cccc(C(F)(F)F)c1,i
CCOC(=O)c1cnc2c(C)cc(C)cc2c1Nc1ccccc1OCC,0.0%
Cc1oc(-c2ccc(Cl)cc2)nc1CN1C(=O)CN=C(c2ccccc2)c2cc(Cl)ccc21,i
O=C(N[C@H]1CCN2C(=O)c3cc(-c4ccc(Cl)cc4)ccc3NC(=O)[C@H]12)c1cccs1,-17.4%
CCCN1CCCC2(Cc3ccccc3CN(C(=O)C3CCN(C)CC3)C2)C1 (stereo unspecified),-17.8%
CCc1ccc(NC(=O)C(=O)NCC(c2cccnc2)N2CCN(C)CC2)cc1 (stereo unspecified),-15.9%
Cc1ccc(NC(=O)c2c(C)oc3ncnc(N4CCCCC4)c23)c(C)c1,16.7%
CCS(=O)(=O)N1CCC2(CCCN(C3CCOCC3)C2=O)C1 (stereo unspecified),-7.6%
O=C(NCc1cccnc1)c1nc(-c2ccc(Cl)cc2Cl)c2cnccn12,11.2µM*
Cc1noc(C)c1CCC(=O)NC1CCCc2c1[nH]c1ccc(F)cc21 (stereo unspecified),11.2µM*
O=C(CSc1nc2cc(C(=O)NC3CCCC3)ccc2c(=O)n1CC1CCCO1)c1ccc(F)cc1 (stereo unspecified),-26.1%
CC(C)(C)N1CC(c2nc(-c3ccc4nc[nH]c4c3)no2)CC1=O (stereo unspecified),-10.5%
COc1ccc2c(CNCc3cccs3)c(C(=O)O)n(Cc3ccc(F)cc3)c2c1,-2.6%
O=C(c1ccc(C(F)(F)F)cc1)N1CCC(C(=O)O)(c2ccccc2)CC1,-5.1%
SMILES,Pf Dd2 growth
CC(C)(C)OC(=O)N1CCC(c2c(C(=O)NCCN3CCC(Cc4ccccc4)CC3)cnn2-c2ccccc2)CC1,2.82µM*
COC(=O)C1=C(C)NC(=O)NC1c1ccc(N(C)C)cc1 (stereo unspecified),-12.0%
CC(C)CC(=O)NCCC1CCN(C(=O)Nc2ccccc2)CC1,-13.0%
O=C1Cc2c(-c3ccsc3)n[nH]c2CN1Cc1ccccc1,5.62µM*
COc1ccc2c(c1)C1(CCN(C(=O)Nc3ccc(OC)c(OC)c3)C1)C(=O)N2 (stereo unspecified),27.8%
CC(C)(C)NC(=O)N1CCCCCCNC(=O)[C@@H]2C[C@@H](C(=O)N3CCc4ccccc4C3)C[C@@H]21,4.47µM*
Cc1ccc(-c2ccc3nnc(CNC(=O)c4ccccc4F)n3n2)cc1C,-14.0%
COc1ccc2c(c1)OCC(CNC(=O)c1cc(-c3ccncc3)n[nH]1)C2 (stereo unspecified),12.6µM*
C1CCC2(CC1)C(OCC1CC1)CN2C1CCNCC1 (stereo unspecified),3.98µM*
Cc1ccc(-c2cc(C(=O)NCc3cnn(C)c3C)c3cc(Br)ccc3n2)cc1,11.2µM*
CC1=NOC2(CCN(C(=O)c3ccc(F)cc3)CC2)C1,-16.7%[44.1 µM]
COc1ccc(-c2noc(C(=O)O)c2[C@@H](C)NC(=O)Nc2cccnc2)cc1,-3.4%[44.1 µM]
COC(=O)c1ccccc1NC(=O)Cn1cccc1-c1nc(-c2ccc(OC)c(F)c2)no1,16.1%
COc1cc(CN2CCC(C)(NC(C)=O)CC2)cc(-c2ccccc2)c1,i
CCOc1ccccc1NC(=O)CSc1nc2cc(OC)c(OC)cc2c2nc(CCn3c(C)nc4ccccc43)nn12,3.16µM*
O=C(NC1CCN(c2cc(-c3cccs3)[nH]n2)C1)c1ccncc1 (stereo unspecified),i
CCCS(=O)(=O)N1CCCC(Cc2noc(-c3ccncc3)n2)C1 (stereo unspecified),i
